High-throughput results (PubChem BioAssay)
HEK293 tox = kills HEK 293 cells. HEK 293 viability, ATP luminescence (CellTiter-Glo), 48-72 h. Potency, µM (highest dose often 115 µM), for inactives: at the top dose activity change, negative = cytotoxicity, usual class: inhibitors. 94,000 tested, 6.6% active; note: nearly all actives have a fitted effect of over 60% in size
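Read-out: CellTiter-Glo ATP luminescence. Cells: HEK 293, 250 cells/well. Exposure: 48 or 72 hr, 37 degree Celsius.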
Luciferase inh = Photinus pyralis luciferase inhibition; purified P. pyralis luciferase, luminescence, biochemical; Potency, µM (doses to about 115 µM), hits mostly inhibitors; 76,000 tested, 2.5% active; AID 1347043; note: nearly all actives have a fitted effect of over 65% in size
Target sequence (P08659 whole entry, looked up): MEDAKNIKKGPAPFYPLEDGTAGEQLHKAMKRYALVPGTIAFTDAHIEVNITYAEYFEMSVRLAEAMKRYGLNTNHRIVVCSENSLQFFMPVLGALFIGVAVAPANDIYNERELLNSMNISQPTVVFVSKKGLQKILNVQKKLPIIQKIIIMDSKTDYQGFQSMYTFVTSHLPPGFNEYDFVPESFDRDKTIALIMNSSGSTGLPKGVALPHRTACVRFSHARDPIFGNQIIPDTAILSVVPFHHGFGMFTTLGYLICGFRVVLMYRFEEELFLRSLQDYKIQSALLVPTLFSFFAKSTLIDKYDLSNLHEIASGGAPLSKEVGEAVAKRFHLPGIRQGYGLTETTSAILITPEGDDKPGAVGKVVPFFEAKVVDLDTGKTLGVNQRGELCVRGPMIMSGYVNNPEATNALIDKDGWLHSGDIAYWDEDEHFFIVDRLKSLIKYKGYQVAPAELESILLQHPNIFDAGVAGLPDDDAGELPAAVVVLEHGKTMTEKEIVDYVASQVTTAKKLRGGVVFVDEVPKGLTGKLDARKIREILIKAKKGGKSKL
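FLuc 10nM, D-luciferin 10uM, ATP 10uM, Mg acetate 10mM, Tris acetate pH 7.5, Tween/BSA; cpd qHTS; enzyme added last; CCD luminescence.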
NIH3T3 tox = kills NIH 3T3 cells | Potency, µM (series often up to 96.7 µM), for inactives: at the highest dose activity change, negative = cytotoxicity, actives largely listed as inhibitors | AID 1345082 | NIH 3T3 viability, CellTiter-Glo ATP luminescence, 48-72 h | 94,000 tested, 4.3% active; note: nearly all actives have a fitted effect of over 55% in size
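Mouse fibroblast NIH 3T3 cells, 400 per well, received compound via pintool and were incubated for 48 or 72 hr prior to CellTiter-Glo ATP luminescence measurement.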
hNpr1 antagonist = antagonists of human natriuretic peptide receptor Npr1; Potency, µM (series often up to 46.3 µM), without a hit: top-dose activity change, negative = inhibition, usual class: inhibitors; AID 1347048; HEK293 hNpr1 GloSensor cGMP, ANP-stimulated luminescence; 76,000 tested, 1.6% active; P16066; calls by dose curve; note: nearly all actives have a fitted effect of over 60% in size
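HEK293 cells stably expressing human Npr1 and cGMP GloSensor pGS-40F, loaded 2 h with 2% GloSensor reagent, given compound 30 min at room temperature. Luminescence read before and 20 min after 0.1 nM hNppA.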
Active calls of the source: *; i = inactive; ? = inconclusive; / = not tested or not shown; [ ] = another dose, or the depositor's remark. A selection: hits, their analogues and other compounds. The true share with any hit is near 11%. Unless noted, calls come from the whole dose curve; as a rule, active = well fitted curve in the direction sought with a large enough effect; inconclusive = small, poorly fitted or top-dose-only effect, or another doubt; inactive = no such curve, though single readings can be large; an effect the other way counts as inactive or inconclusive. % is set by controls: 0 for no effect and ±100 for the full control effect; potency is the fitted concentration of half-maximal effect.

SMILES	HEK293 tox	Luciferase inh	NIH3T3 tox	hNpr1 antagonist
COc1ncccc1C(=O)N1CCc2onc(-c3cccc4ccccc34)c2C1	?	i	-24%	5%
CCOc1ccc(CC(=O)NCCn2ccn3nc(-c4ccc(C)cc4C)cc3c2=O)cc1	?	25µM*	?	?
Cc1ccc(CN2CC(Oc3ccccc3C(=O)NCc3ccccc3)C2)o1	?	i	?	-10%
Cc1ccccc1CC(=O)N1CCC(Oc2ncccc2C(=O)N2CCCCC2)C1 (stereo unspecified)	4%	i	-10%	-3%
O=C(c1nc2cccnc2n(CCc2ccccc2)c1=O)N1CCN([S+](=O)([O-])c2cccc(C(F)(F)F)c2)CC1	i	/	?	/
CC1(CNc2ccccc2)COc2ccc(C(=O)NCCN3CCOCC3)cc2N1 (stereo unspecified)	?	i	-5%[138 µM]	-2%[70.6 µM]
Cc1ncc2n1C(=O)N(C1CCN(Cc3ccc(OC(F)(F)F)cc3)CC1)C2	14µM*	i	?	?
O=C(c1cc2cn(C3CC3)cc2s1)N1CCc2ccccc2C1	89µM*	i	?	-1%
Cc1cc2cc(-c3c(C)noc3C)nc(N(C)C)c2o1	100µM*	i	?	-2%[70.6 µM]
CCOC(=O)[C@H]1C[C@]2(CCCCN(CCOC)C2=O)N(C(=O)C2CC2)[C@H]1c1ccccc1	-12%	/	?	/
O=C(c1cc(F)ccc1F)N1CCC(n2cc(-c3nc(C4CC4)no3)nn2)C1 (stereo unspecified)	-22%	i	-30%	2%
c1ccc(-c2nnc([C@H]3CCN(C4CCC4)C3)o2)cc1	?	25µM*	-14%[230 µM]	-6%[70.6 µM]
O=C(NCc1ccccc1)C1CCN(C(=O)c2ncn3c2COC(c2ccc(Cl)cc2)C3)CC1 (stereo unspecified)	11%	?	i	4%
O=C(Nc1ccc(Br)c(F)c1)c1cnc(-c2ccccc2)nc1-c1ccncc1	32µM*	i	25µM*	?
O=C(Nc1ccccc1Cl)c1cnc(-c2ccccc2)nc1-c1ccncc1	1%	i	-5%	-29%
COc1ccc(Nc2n[nH]c(C(O)c3cccc(C(F)(F)F)c3)n2)cn1 (stereo unspecified)	?	i	?	-22%[70.6 µM]
CN(C)C(=O)NC1CCCN(c2ccc3nnc(C4CC4)n3n2)C1 (stereo unspecified)	3%[172 µM]	/	-14%[138 µM]	/
O=C(NC1CCN(c2ccnc3ccnn23)CC1)c1ccc(Cl)cc1	45µM*	/	?	/
Cc1nn(-c2ccccc2)c2c1C(C)N(C1CN(C(=O)NC3CCCC3)C1)C2=O (stereo unspecified)	?	/	28µM*	/
O=C(c1ccc(F)cc1)N1CCC2(CC1)CCN(CCc1ccccc1)c1ccccc1O2	40µM*	i	?	0%
COc1ccc(CN(C(=O)c2ccco2)c2ccc(CC(=O)NCc3ccc(F)cc3)cc2)cc1	?	i	20µM*	-17%
Cn1ncc2c(C(=O)NCC3CCCCC3)cc(C(C)(C)C)nc21	-17%[172 µM]	/	-23%[138 µM]	/
O=C1c2cnc(-c3ccc(CO)cc3)nc2OCCN1c1cccc(C(F)(F)F)c1	?	?	?	-23%[70.6 µM]
O[C@@H]1C[C@@H](c2nc(-c3ccncc3)no2)N(C2CCCCC2)C1	-6%[172 µM]	i	-4%[138 µM]	6%[70.6 µM]
CCc1ccccc1NC(=O)N1CCC(Oc2ncccc2C(=O)N2CCCCC2)C1 (stereo unspecified)	1%	i	-19%	2%
SMILES	HEK293 tox	Luciferase inh	NIH3T3 tox	hNpr1 antagonist
O=C(NCc1cccc(F)c1)C1CCN(c2nccc(Nc3ccccc3Cl)n2)CC1	45µM*	/	?	/
COC(=O)CNC(=O)C1=NOC2CN(C(=O)NC(C)C)CC12 (stereo unspecified)	1%	/	i	/
COc1cccc(-c2ccc(CN3C4CCC3CN(C(C)C)C4)cc2)c1	0%	/	i	/
COCCOc1ccc2c(n1)CCN(C(=O)CCC1CCCC1)C2	?	?	-25%	11µM*
O=C(NCc1ccccc1F)c1ccc2c(c1)CN(Cc1ccc3c(c1)CCO3)CCO2	28µM*	i	?	-15%
O=C1NCN(Cc2ccc(Cl)cc2)C12CCN(Cc1ccc(F)cc1)CC2	28µM*	i	14µM*	-22%
Cn1ncc2c(C(=O)NCCCc3ccccc3)cc(-c3ccccc3)nc21	?	/	-13%	/
COc1ccccc1-c1cnc(NC(=O)c2ccc(F)c(Cl)c2)c2c1CCO2	?	18µM*	?	-25%[70.6 µM]
Cn1cc(CN2C[C@@H](F)[C@@H](OCc3nc4ccc(C#N)cc4[nH]3)C2)c2ccccc21	89µM*	i	89µM*	?
O=C(Nc1ccc([C@@H](O)[C@H]2COCC(=O)N2Cc2ccccc2F)cc1)c1cccs1	-24%	i	-8%	1%
O=C(c1ccnc(-c2ccccc2-c2ccccc2)c1)N1CCCC1	?	i	35µM*	1%
CCOCCNC(=O)c1nc2cccnc2n(CCc2ccccc2)c1=O	?	/	-2%	/
O=C(C1CCCC1)N1CCCC(c2noc(COc3ccccc3F)n2)C1 (stereo unspecified)	?	i	?	-22%
NCc1ccccc1-c1ccc(O)cc1	-14%[172 µM]	/	-28%[138 µM]	/
C#CCNC(=O)c1cn2cc(-c3ccc(F)cc3)sc2n1	?	/	-32%[138 µM]	/
COC(=O)C1=C(C)N=C2SC=C(CC(=O)NCc3ccccc3)N2C1c1cccc(F)c1 (stereo unspecified)	?	i	?	-25%
COCCN1C(=O)CCc2cc(NC(=O)c3ccc(C)cc3C)ccc21	?	40µM*	?	0%
O=C(NCc1ccccc1)C1CCCN(c2nccc(Nc3ccccc3F)n2)C1 (stereo unspecified)	18µM*	/	32µM*	/
Cc1ncsc1C1N(C2CCN(Cc3cn(C)c4ccccc34)CC2)C(=O)C12CCCC2 (stereo unspecified)	79µM*	i	-22%	1%
Cc1cc(=O)n(CC(=O)Nc2ccccc2)c(N2CCc3ccccc3C2)n1	32µM*	i	?	-17%
CC(C)C1CN(C(=O)OC(C)(C)C)CCN1 (stereo unspecified)	i	/	i	/
COc1ccc(CN2CCn3c(nn(-c4ccc(C(F)(F)F)cc4)c3=O)C2)cc1	-19%	/	-22%	/
O=C(NCC1CCCCC1)C1CCN(C(=O)c2ccc(-c3cncnc3)cc2)CC1	-22%	/	?	/
O[C@@H]1C[C@@H](c2nc(-c3ccccn3)no2)N(Cc2cccs2)C1	?	35µM*	-13%[174 µM]	-16%[70.6 µM]
CCOc1ccccc1C(=O)N1CCC[C@H]1c1nc(-c2ccc(F)cc2)no1	35µM*	i	?	-1%
